Among all 69,000 compounds or so, about 8,600 (12%) showed an effect of 50% or more. The sample as a whole holds a higher share of strong results than the screen did.

This assay relates to Plasmodium berghei. The assay can be described thus: Screen against P. berghei liver stage (PbLuc), transformed with Luciferase, at 10uM. The format is functional, HepG2. The settings on record: tested at 10 uM.
Turning to `CC(=O)N1CCN(c2ccc(Cl)nn2)C(=O)C1`, the INHIBITION was 40.8%. In the case of `O=C(CC1CCN(CCc2ccccc2)CC1)NC1CCOCC1`, the INHIBITION is on record as 25.8%.

As for `CN(C)c1ccc(C(=O)Nc2ccn(CCc3ccncc3)n2)cn1`, the INHIBITION was -17.7%. For the compound `COCC(=O)N1CCC(C(=O)c2cc(C)cnc2N)CC1`, the INHIBITION is 58.1%. In the case of `CCN(CC)C(CNS(=O)(=O)c1ccc(C(=O)NC)cc1)c1ccco1` (stereo not given) it was 12.6%; in that of `CSCC(CCO)NC(=O)Nc1cc(C)ccc1C` (stereo not given), 40.9%; in that of `CCCS(=O)(=O)N1CCC(Oc2ccc(C#N)cc2)CC1`, 25.8%.

In the case of `CCCc1n[nH]c(C2CN(C(=O)c3cccc4cn[nH]c34)CCO2)n1` (stereo not given), the INHIBITION was -11.9%. With `Cn1c2c(ccc1=O)CC(NC(=O)c1ccsc1)CC2` (stereo not given), the INHIBITION stood at 49.4%. In the case of `COCc1nc(C(=O)N2CCCC(n3ccnc3C)C2)cs1` (stereo not given), the INHIBITION is -23.9%. With `CCC(=O)NC1CCCN(Cc2ccc(-n3ccnc3)cc2)C1` (stereo not given), the INHIBITION is listed as 41.5%. Turning to `CCOc1ccc(C(=O)CCC(=O)NCc2cncn2CC)cc1C`, the INHIBITION is reported as -5.59%. The same measure for `CCN(CC)c1ncc(CNC2CCc3nc(C(C)C)nn3C2)s1` (stereo not given): -3.54%. In the case of `Cc1n[nH]c(C)c1NC(=O)CN1CCCC1c1c(C)nn(C)c1C` (stereo not given) it was 9.54%; in that of `Cn1ccc(C(=O)N2CCCC(c3cc(O)n(C)n3)C2)n1` (stereo not given), 36.4%. For `CN(Cc1cn2c(n1)CN(C(=O)CC1CC1)CC2)Cc1ccco1`, the INHIBITION is 30.1%. The same measure for `CCNC(=O)C1CCN(c2nccc(C3CCCC3)n2)C1` (stereo not given): -2.34%. In the case of `CCN1C[C@@H]2[C@@H](OC)CCN(C(=O)Cc3ccsc3)[C@@H]2C1` it was 11.2%.

`Cc1ccc(N2CC[C@H]3OCC[C@@]3(C(=O)N3CCCC3)C2)nn1`: the INHIBITION was found to be 40.1%. In the case of `CSc1ccc(NCc2csc(C)n2)cc1F`, the INHIBITION is reported as -35%. Turning to `Cc1nc(N2CCCC2)nc2c1CCN(C(=O)C1CCC1)CC2`, the INHIBITION is -21.1%. The same measure for `O=C(Nc1ccc(CC(=O)N2CCSCC2)cc1)NC1CCCC1`: 33.2%. As for `CCn1c(C)cc(C(=O)N2C[C@@H](C(=O)O)[C@H](c3ccccc3C)C2)c1C`, the INHIBITION turned out to be 0.33%. On to `OCc1ccc(CN(CCCn2ccnc2)Cc2cccnc2)o1`, for which the INHIBITION was found to be 56%. With `CC(C)(C)c1cc(NC(=O)C2CCCO2)n(-c2ccccn2)n1` (stereo not given), the INHIBITION is given as 52.5%. In the case of `Cc1noc([C@@H](C)NCc2cccc(Cl)c2)c1C(=O)O`, the INHIBITION was found to be 48.2%. Take `Cc1noc([C@@H]2CC[C@@H]3[C@@H](CCN3c3nnc(C)s3)O2)n1`: the INHIBITION turned out to be 50.4%.

As to `CCCS(=O)(=O)NCC(C)(O)c1ccsc1` (stereo not given), the INHIBITION is 20.9%. For `COc1ccccc1CNC(C)c1ccc2[nH]c(=O)[nH]c2c1` (stereo not given), the INHIBITION is given as 7.12%. In the case of `C[C@H]1C[C@H]2CN(C(=O)CC3CC3)CC[C@H]2O1` it was 1.94%; in that of `CCN(Cc1c(C)nn(CC)c1C)S(=O)(=O)c1cnn(C)c1C`, 38.3%; in that of `CCCOCC1CCN(C(=O)c2cnc(C)nc2O)C1` (stereo not given), 35.8%. In the case of `CC(C)C(=O)N1CCCC2(CC(C(=O)NCc3cccnc3)=NO2)C1` (stereo not given) it was 8.67%; in that of `O=C(c1cscn1)N1CCC2(CN(Cc3ccsc3)C2)C1`, 45.2%. In the case of `O=C1C[C@H]2[C@@H](CCN2C(=O)c2ccc[nH]2)N1CCN1CCCC1` it was 47.9%; in that of `O=C(c1ccno1)N1CC[C@@H]2O[C@@H](COCCN3CCCC3)CC[C@@H]21`, 28.4%; in that of `CC(C)(C)c1n[nH]c(C2CN(C(=O)c3cc(C4CC4)[nH]n3)CCO2)n1` (stereo not given), -21.2%.

For `Cc1nc(C2CCCN(C(=O)Cn3ccccc3=O)C2)sc1C` (stereo not given), the INHIBITION is 25.6%. Turning to `COCCN(Cc1ccoc1)C(=O)c1ccccc1Cl`, the INHIBITION is listed as -33.2%.

`CCCn1cc(C(=O)NCC(=O)NC2CC2)c(C)n1`: the INHIBITION came to 60.3%. In the case of `CCOC(=O)CCCc1ccc2c(c1)CC(=O)N2` it was 3.4%; in that of `Cc1noc(C)c1CN1C[C@H]2CC[C@@H](C1)N(Cc1cc(F)cc(F)c1)C2`, 0.818%; in that of `CCOC(=O)CC(NC(=O)c1cn(Cc2ccccc2F)nn1)C(C)C` (stereo not given), 72.6%. The same measure for `CCN1CC2(CC1=O)CN(Cc1ccsc1)CCN(C(=O)C(C)C)C2` (stereo not given): 20.9%. For the compound `CN(C)c1ccc(CN2CCC(C(O)Cc3ccccc3)CC2)cn1` (stereo not given), the INHIBITION is -42.8%. In the case of `NCc1cccc(-c2cccnc2C(=O)NCCN2CCCC2)c1` it was -8.58%; in that of `Cc1nc2ccccc2nc1NCc1cccc(OCC2CCCO2)c1` (stereo not given), 83.9%; in that of `Cc1ccc2c(c1)nc1n2[C@@H](CNC(=O)c2ccccn2)COC1`, 57%. For `CSCc1cccc(S(=O)(=O)NCc2cnn(C)c2C)c1`, the INHIBITION came out at 78.3%. For `COCCCC1CCCCN1S(=O)(=O)c1cccc(C#N)c1` (stereo not given), the INHIBITION is listed as -41.8%. In the case of `CN(CC(O)COc1ccc(C(F)(F)F)cc1)C(=O)Nc1nncs1` (stereo not given) it was -0.87%; in that of `COc1ccc(CN2CCC(c3cc(O)nc(C)n3)C2)c(OC)c1` (stereo not given), -12.2%. Take `CC(=O)N1CCC2(CCN(Cc3ccc(Cl)c(C(F)(F)F)c3)CC2)C1`: the INHIBITION came out at 73%.

Regarding `C[C@@H]1CN(C(=O)CCCN2CCCC2)CC[C@@]1(O)C1CCOCC1`, the INHIBITION was 10.6%. As to `CN(C)c1ncccc1CNc1cc(N2CCCC2CO)ncn1` (stereo not given), the INHIBITION is reported as 26.4%.

As for `Cc1cc(C)n(CC2CN(Cc3nc(C4CC4)no3)CCO2)n1` (stereo not given), the INHIBITION is reported as -27.8%. For `CC(C)c1noc(OCc2cccc(S(=O)(=O)N(C)C)c2)n1`, the INHIBITION was determined as 37.8%. Turning to `C=C1C(C)(C)[C@@H]2CC[C@]1(C(=O)N1CCC(Cn3cc(CO)nn3)CC1)C2`, the INHIBITION is on record as 45.6%. Regarding `Cc1ncsc1CNC(=O)NCC1(c2ccc3c(c2)OCO3)CC1`, the INHIBITION was 70.2%. Take `CC(C)C1CN(c2cccc(C#N)n2)CCCN1Cc1ccc(F)cc1` (stereo not given): the INHIBITION is recorded as 68.5%. In the case of `c1cncc(CNc2cccc(OCCN3CCCCC3)c2)c1` it was 68%; in that of `Cc1nc(CN2C[C@@H]3CN(C(=O)c4ccco4)C[C@@H]3C2=O)cs1`, 40.4%. In the case of `Cn1ccnc1C1CCCN(C(=O)c2ccncc2F)C1` (stereo not given) it was 42.5%. The same measure for `CN(C)C(=O)CN1CCO[C@H]2CN(Cc3ccoc3)C[C@H]21`: 31.2%; for `CCn1cc(NS(=O)(=O)c2ccc(F)cc2)c(C(=O)NCC(C)C)n1`: 22%.

(Values after ChEMBL document CHEMBL4513216, “Probing the Open Global Health Chemical Diversity Library for Multistage-Active Starting Points for Next-Generation Antimalarials” (ACS Infect Dis, 2020).)
